Values joined by “and” are separate entries in the source; they are usually repeats but may differ in a detail not shown here. Identical values can stand only once. Active and inactive are the calls of the source. The call rests on the fitted dose curve.
These compounds were tested against Glucocorticoid receptor (Homo sapiens) (UniProt P04150) (assay: GR-EFC Redistribution (AID 451)). Conditions: CHO-K1 GR-EFC translocation, beta-gal luminescence, 2 h.
Sequence of Glucocorticoid receptor (Homo sapiens) (P04150 whole entry, looked up): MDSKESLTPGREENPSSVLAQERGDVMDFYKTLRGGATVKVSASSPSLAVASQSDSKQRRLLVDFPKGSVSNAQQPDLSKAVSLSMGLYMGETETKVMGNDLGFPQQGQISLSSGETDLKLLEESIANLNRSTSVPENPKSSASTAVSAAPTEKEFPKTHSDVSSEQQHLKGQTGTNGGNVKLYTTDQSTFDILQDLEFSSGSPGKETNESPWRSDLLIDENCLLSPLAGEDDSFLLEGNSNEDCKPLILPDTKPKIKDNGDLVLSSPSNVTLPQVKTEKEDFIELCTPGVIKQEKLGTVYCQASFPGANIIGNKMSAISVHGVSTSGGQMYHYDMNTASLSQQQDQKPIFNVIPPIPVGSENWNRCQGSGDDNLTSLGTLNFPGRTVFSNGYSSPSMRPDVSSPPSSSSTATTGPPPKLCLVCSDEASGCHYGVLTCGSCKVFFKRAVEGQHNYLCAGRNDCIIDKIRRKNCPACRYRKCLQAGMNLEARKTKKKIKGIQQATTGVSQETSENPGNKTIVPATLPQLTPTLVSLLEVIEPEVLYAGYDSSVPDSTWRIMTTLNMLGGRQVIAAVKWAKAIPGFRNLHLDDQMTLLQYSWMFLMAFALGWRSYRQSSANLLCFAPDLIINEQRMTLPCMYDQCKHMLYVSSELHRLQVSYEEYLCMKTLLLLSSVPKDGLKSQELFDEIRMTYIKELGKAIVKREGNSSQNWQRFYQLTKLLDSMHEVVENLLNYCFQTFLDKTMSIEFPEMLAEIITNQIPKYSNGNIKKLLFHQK
Excerpt: NIH Molecular Libraries Screening Centers Network [MLSCN]
NIH Chemical Genomics Center [NCGC]
The glucocorticoid receptor (GR) is a cytoplasmic receptor that belongs to the nuclear receptor family of ligand-dependent transcription factors. Upon glucocorticoid binding to its receptor, the glucocorticoid-GR complex translocates into the nucleus, where it binds as a dimer to specific DNA sequences (glucocorticoid response elements), enhancing or suppressing transcription of a wide variety of glucocorticoid-responsive genes. In addition to their important roles in normal physiology and metabolism, glucocorticoids are administered exogenously as treatments for a wide variety of allergic, autoimmune, and neoplastic conditions. Identification of compounds that modulate aspects of GR signalling would be useful in dissecting glucocorticoid response pathways as well as developing GR modulators with more targeted clinical effects.
Traditionally, GR modulators have been identified using receptor binding or direct transactivation assays. However, assays for glucocorticoid-dependent nuclear translocation can also be used to screen for compounds affecting GR signaling.
Immunocytochemical staining has been used to assay for GR translocation, but is not suitable for high throughout screening due to the multiple reagent addition and wash steps required. Recently, a novel cell-based GR assay in Enzyme Fragment Complementation (EFC) format was developed by DiscoveRx (Fremont, CA). The assay uses EFC of b-galactosidase (b-gal) as an indicator of GR-translocation in engineered CHO-K1 biosensor cells. The enzyme acceptor (EA) fragment of b-gal resides in the nucleus , as designed through the use of a proprietary set of sequence additions and modifications. The small peptide enzyme donor (ED) fragment of b-gal is fused directly to the C-terminus of GR, and is localized in the cytoplasm is the absence of receptor signaling. Upon binding to a GR ligand, the complex translocates to the nucleus, where intact enzyme activity is restored by complementation and b-gal activity is detected. We optimized this GR-EFC assay in homogenous 1536-well plate assay format for high throughput screening.
NCGC Assay Protocol Summary:
CHO-K1 cells stably expressing NLS-enzyme acceptor fragment (EA) of b-gal and GR-enzyme donor (ED) fragment of b-gal were maintained in F12 medium (Invitrogen, Carlsbad, CA) at 37 Celsius degrees under a humidified atmosphere containing 5% CO2 and 95% air. The medium contained 10% FBS, 2 mM L-glutamine, 50 U/ml penicillin 50 ug/ml streptomycin, and 250 ug/ml hygromycin and 500 ug/ml G418 (Invitrogen).
GR-translocation was measured beta-gal enzyme activity using the PathHunter Detection Kit containing cell membrane permeablizing reagent and beta-gal substrate (DiscoveRx, Fremont, CA). All compounds were screened as titrations from 0.6 nM to 46 uM final concentration. The assay was performed in 1536-well format as follows:
5 uL cell suspension (1,000 cells)/well
Incubation at 37 Celsius degrees for two hours
1.25 uL 1X detection buffer from the kit supplied by DiscoveRx
Incubation at room temperature for one hour
Read plate in luminescence mode in ViewLux plate reader (PerkinElmer)
Keywords: NIH Roadmap, MLSCN, MLI, MLSMR, GR-EFC, GREFC, qHTS, NCGC
With O=C(O)c1nn(Cc2ccc(Cl)cc2Cl)c2ccccc12 the Potency was > 46 µM (inactive). COC(=O)C1=CCCN(C)C1 was tested, and the Potency was > 46 µM (inactive) and > 20.6 µM (inactive). For O=C1NCN(c2ccccc2)C12CCN(CCCOc1ccc(F)cc1)CC2, the Potency was > 46 µM (inactive). In the case of O=C(CCCN1CCC(n2c(=O)[nH]c3ccccc32)CC1)c1ccc(F)cc1, the Potency is reported as > 20.6 µM (inactive). For OC(c1ccccc1)(c1ccccc1)C1CCNCC1, the Potency was > 20.6 µM (inactive). With CCCCCCCCC(=O)NCc1ccc(O)c(OC)c1 the Potency was > 46 µM (inactive). In the case of COc1ccc(CN2CCNCC2)c(OC)c1OC, the Potency is reported as > 20.6 µM (inactive). In the case of Oc1ccc2[nH]cc(CCCCN3CC=C(c4ccccc4)CC3)c2c1, the Potency is reported as > 46 µM (inactive). For COc1ccc(C(=O)N2CCCC2=O)cc1, the Potency was > 46 µM (inactive). For c1ccc2nc(N3CCNCC3)ccc2c1, the Potency was > 46 µM (inactive) and > 20.6 µM (inactive). CC(C)[N+](C)(CCC(C(N)=O)(c1ccccc1)c1ccccc1)C(C)C was tested, and the Potency was > 20.6 µM (inactive). CCC(=O)O[C@H]1CC[C@H]2[C@@H]3CCC4=CC(=O)CC[C@]4(C)[C@H]3CC[C@]12C was tested, and the Potency was > 20.6 µM (inactive). With CN1[C@@H]2CC[C@H]1CC(OC(=O)c1cc(Cl)cc(Cl)c1)C2 (some centres undefined) the Potency was > 46 µM (inactive). NC(=O)CN1CCCC1=O was tested, and the Potency was > 46 µM (inactive) and > 20.6 µM (inactive).
Potency means the concentration at half of the fitted maximal effect.
